Calb FLC = C. albicans growth inhibition with fluconazole, primary screen, CaCi-2 strain, Alamar Blue fluorescence; growth inhibition, % (concentration not given with the values); C. albicans CaCi-2 (fluconazole-resistant clinical isolate) + fluconazole, 48 h; 300,000 tested, 0.57% active; AID 1979, 2009;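 active = growth inhibition above about 58% in most replicates, limit read from the data, passing the limit was not always enough; inconclusive = exactly half the replicates above a set limit; inactive = most replicates below a set limit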;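 also: all wells also contain fluconazole at 8 µg/ml as a sub-toxic cotreatment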
H9c2 protect = cardioprotection against H2O2-induced cell death, primary screen, uHTS, H9c2 cells, ATPLite luminescence; H9c2 cardiomyocytes, H2O2 injury protection, 2 h; protection from H2O2 cell death, % at 20 µM; 360,000 tested, 0.63% active;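 active = compounds giving at least 50% protection of heart cells from peroxide-induced death in the single-dose screen, raw or plate-pattern-corrected value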
Efflux pump mplx = inhibitors of Candida efflux pumps in yeast, primary screen, S. cerevisiae, Nile Red, multiplex; S. cerevisiae Candida pump triplex; inhibition, % at 10 µM; 330,000 tested, 0.44% active;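 active = plate passing quality check with inhibition over a set limit, or well fluorescence over plate mean plus 4 SD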;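 also: Nile Red retained in pooled yeast measured as flow cytometry median fluorescence; higher means more Nile Red kept so more efflux inhibition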
KCC2 mod = KCC2 cotransporter modulators, thallium flux, primary screen, cell-based, HEK293 KCC2, FluoZin-2 fluorescence, MLSMR; Solute carrier family 12 member 5 (Homo sapiens), Q9H2X9; KCC2 cells, thallium flux FluoZin-2 fluorescence; B-score of Tl+ flux slope (higher = more flux/activation; lower = inhibition) at 10 µM; 190,000 tested, 2.2% active; AID 1456, 2008;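 active = thallium flux slope and its plate-corrected score both differing from the plate sample mean at a set confidence after two filtering rounds, in either direction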;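 also: slope of fluorescence scaled to starting intensity during 10 to 20 s after thallium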
PHOSPHO1 block = PubChem AID 1565. inhibition, % at 13.3 µM. 290,000 tested, 1.1% active. recombinant PHOSPHO1, absorbance phosphatase assay; in the data active = inhibition above about 60%
Target sequence (Q8TCT1 whole entry, looked up): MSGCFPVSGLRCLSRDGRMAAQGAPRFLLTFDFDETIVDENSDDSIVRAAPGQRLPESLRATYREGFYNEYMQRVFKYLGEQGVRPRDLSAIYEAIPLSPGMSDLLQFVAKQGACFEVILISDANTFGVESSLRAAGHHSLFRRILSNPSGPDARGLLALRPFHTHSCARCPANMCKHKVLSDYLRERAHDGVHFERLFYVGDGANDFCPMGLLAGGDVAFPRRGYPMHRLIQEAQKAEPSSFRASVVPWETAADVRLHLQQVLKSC
Numbers stand for hits; – = inactive; ? = inconclusive; · = no result shown. An excerpt weighted towards active compounds, which were near 3.3% of everything screened.

SMILES | Calb FLC | H9c2 protect | Efflux pump mplx | KCC2 mod | PHOSPHO1 block
O=C(NCc1ccccc1)Nc1nnc([C@@H]2C[C@H](O)[C@@H](CO)O2)s1 | · | – | · | · | ·
COc1ccc(CN2CCN(C(=O)Cn3nc(C(=O)O)c4ccccc4c3=O)CC2)cc1F | – | – | – | · | –
CCCn1c(Nc2nc3ccccc3n2C)nc2ccccc21 | 101.5 | – | – | – | –
Cc1ccc(C)c(NC(=O)CN(C)C(=O)C2CCN(C(=O)Nc3ccccc3)CC2)c1 | – | – | – | · | ·
O=C(NCc1ccccc1F)C(=O)NCC1OCCCN1S(=O)(=O)c1cccs1 (centres undefined) | – | – | – | · | 75
O=C(CSc1nnc(-c2ccncc2)o1)N1CCCCCC1 | – | – | · | – | 68
O=C(COC(=O)c1c(F)cccc1Cl)NC(=O)Nc1ccc2c(c1)OCCO2 | · | – | – | · | ·
CC(C)CN(C(=O)COC(=O)C1=COCCO1)c1c(N)n(Cc2ccccc2)c(=O)[nH]c1=O | – | – | – | · | ·
COc1ccc(C(=O)NC(=S)NNC(=O)c2ccc(C)cc2)cc1 | 107 | – | – | · | ·
CCOC(=O)C1(CCC(C)C)CC(CSc2nc3ccccc3[nH]2)OC1=O (centres undefined) | – | – | – | – | 71.2
Cc1ccc(N2CC(C(=O)N3CCCCCC3)CC2=O)cc1 (centres undefined) | – | – | – | · | –
CC(=O)Oc1cc2c(cc1Cl)C1(CC(c3ccccc3Cl)O2)CC(C)(C)NC(=S)N1 (centres undefined) | ? | – | 113.5 | – | –
COCCNC(=O)c1c(N)sc2c1CCCC2 | – | · | – | – | –
N/C(Cn1cncn1)=N\NC(=O)C(=O)Nc1cccc(C(F)(F)F)c1 | – | – | – | – | 60
COc1cc(/C=N/NC(=O)c2ccc(=O)[nH]n2)ccc1O | – | – | – | – | –
COc1cccc(C(CNC(=O)C2CCN(C(=O)Nc3ccccc3)CC2)N(C)C)c1 (centres undefined) | · | – | – | · | ·
O=C(NC(=S)Nc1ccccc1N1CCCC1)c1ccc([N+](=O)[O-])cc1 | – | – | – | 42 | –
Cc1cccc(NC(=O)c2nc[nH]c2C(=O)NCCCNC(=O)c2[nH]cnc2C(=O)Nc2cccc(C)c2)c1 | · | 62 | – | · | ·
CC1(C)CC(=O)C(Sc2nnc(-c3ccc(O)cc3)n2CC2CCCO2)C(=O)C1 (centres undefined) | – | – | – | · | 85
COc1cc2c(cc1OC)CN(C1CCC(C(C)(C)C)CC1)CC2 (centres undefined) | · | – | · | · | ·
O=C(Cc1ccc(Cl)cc1)NCC(=O)N1CCCCCC1 | – | – | – | · | ·
CCNC(=O)N(CCOC)CC1CCCN(C2Cc3ccccc3C2)C1 (centres undefined) | – | – | – | · | –
CCCCn1nc(C(=O)Oc2ccc3c(C)cc(=O)oc3c2)c2ccccc2c1=O | – | 51.5 | – | – | –
O=C(CSc1nnc(-c2ccc(Br)cc2)o1)Nc1cccc2ccccc12 | 85 | – | – | – | –
CCOc1ccc(C(=O)N[C@H](C(=O)NNC(=O)c2cccs2)C(C)C)cc1 | · | – | – | · | ·
SMILES | Calb FLC | H9c2 protect | Efflux pump mplx | KCC2 mod | PHOSPHO1 block
O=C(NCCC1=CCCCC1)c1ccc(Br)o1 | – | – | – | · | –
COc1ccc2nc(Nc3nc(CSc4nc5ccccc5[nH]4)cc(=O)[nH]3)nc(C)c2c1 | ? | 69.7 | – | – | –
Cc1ccc2nc(C3CCCCC3)c(CC(C)(C)C)n2c1 | · | – | · | · | ·
CC(=O)c1cccc(NC(=O)COC(=O)C2=COCCO2)c1 | – | – | – | – | 68.1
CCn1c(C)nc2cc(C(=O)N/N=C/c3cccc(O)c3O)ccc21 | – | – | – | – | –
O=S(CC(O)c1ccccc1)c1ccccc1 (centres undefined) | · | – | · | · | ·
c1ccc(CSc2nnc(-c3cccs3)n2Cc2ccco2)cc1 | 121 | – | – | – | –
Cn1c(COc2ccc3ccccc3c2)nnc1SCC(=O)O | – | – | – | – | 62
CC(C)C[C@H](NC(=O)N1c2ccccc2NC(=O)[C@@H]1C(C)C)C(=O)N1CCC[C@@H]1C(=O)O | – | – | – | · | –
COc1ccccc1-n1c(SCC(=O)NCc2ccc3c(c2)OCO3)nc2cc([N+](=O)[O-])ccc21 | – | 107 | – | – | –
COc1cc(/C=N/NC(=O)c2cc(O)cc(O)c2)ccc1OC(=O)c1ccccc1 | – | 56 | – | · | –
CCOc1ccc(-c2nnc(SCc3nc4ccccc4[nH]3)n2N)cc1 | – | – | – | · | 76
O=C(c1ccc(Cl)cc1)N1CCC(C(=O)N2CCN(c3ncccn3)CC2)CC1 | · | – | – | · | ·
CSc1nc(N)c(C(=O)N(c2ccccc2)c2ccccc2)s1 | · | – | · | · | ·

Bioassay records deposited in PubChem by several laboratories.
